Compound activity (PubChem BioAssay)
The list is not random: actives were taken first. Their share in the collection is about 2.5%.
LGR2 antag – inhibitors of bursicon-induced Drosophila LGR2 receptor cAMP signaling | 380,000 compounds, 0.35% hits | inhibition, % at 9.99 µM | HEK293 LGR2, CRE-luciferase, bursicon-stimulated, 4 h | AID 720647;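 active means drop in luminescence signal, shown as inhibition above about 50% in the replicate tests, limit read from the data, passing the limit was not always enough; inconclusive means probably only some replicates passing the limit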;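 further: agonist challenge used bursicon conditioned medium at about half maximal strength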
TWEAK-Fn14 inh – inhibitors of TWEAK-Fn14 interaction signaling | TWEAK-stimulated Fn14 reporter cells, luciferase luminescence, 8 h | inhibition, % at 10 µM | 360,000 compounds, 2% hits | AID 1159606; in the data active means inhibition above about 50%
TROY NFkB inh – blocks TROY-dependent signaling in reporter cells | 360,000 compounds, 0.98% hits | inhibition, % at 10 µM | Q293 LMP1-TROYcd NF-kB luciferase reporter, 4 h;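 active means compounds whose plate-normalised and pattern-corrected inhibition of the luciferase reporter signal at the single screening dose is 50% or more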
LMP1 NFkB inh – Epstein-Barr LMP1 NF-kappaB reporter inhibition. LMP1-induced NF-kappaB luciferase reporter cells, luminescence. inhibition, % at 12.5 µM. 350,000 compounds, 0.69% hits; in the data active means inhibition above about 41%; inconclusive means no clear call, values can overlap the other calls
EWS-Fli block – inhibitors of EWS/Fli oncoprotein transcriptional activity | AID 651661 | 350,000 compounds, 0.67% hits | A673 NR0B1-luciferase reporter, viability-normalised | inhibition, % at 12.6 µM;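 active means mean inhibition of at least 50% after viability correction, with every replicate also passing that limit; inconclusive means mean reaches 50% but only one of two replicates passes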;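 further: firefly luciferase signal divided by Alamar Blue viability fluorescence both relative to DMSO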
Numbers stand for hits; 0 = inactive; ? = inconclusive; - = no result given; ! = a repeat was not active.

SMILES	LGR2 antag	TWEAK-Fn14 inh	TROY NFkB inh	LMP1 NFkB inh	EWS-Fli block
O=C(Nc1ccc(F)cc1)N1CCCCN2[C@@H](CO)[C@@H](c3ccc(-c4cccc(F)c4)cc3)[C@@H]2C1	0	-	-	-	72
CC(=O)NCCc1ccc(C(=O)COC(=O)C2CCCCC2)cc1	77.4	89.6	85.8	0	0
CCNC(=O)OCCC12CC3CC(CC(C3)C1)C2	0	0	0	0	-
CC[C@H]1CN2CCc3cc(OC)c(OC)cc3C2C[C@@H]1C[C@H]1NCCc2cc(OC)c(OC)cc21 (some centres not stated)	103	95	86	88	59
COc1cc(/C=C(/C#N)c2ccccc2)ccc1Oc1ccc([N+](=O)[O-])cn1	-	0	0	0	-
COc1ccc2c3c(n(C)c2c1)[C@H](CO)N(CC1CC1)CC31CCN(C(=O)Nc2c(C)noc2C)CC1	0	-	-	-	0
CC(C)NC(=O)N(C)C[C@@H]1Oc2ccc(NC(=O)Cn3cnnn3)cc2C(=O)N([C@@H](C)CO)C[C@@H]1C	0	-	-	-	0
Cc1ccc(S(=O)(=O)N[C@H](C(=O)N2CCC(C(=O)N[C@@H](CC(=O)O)C(=O)O)CC2)C(C)C)cc1	0	0	0	74	0
O=C(Nc1cccc2ccccc12)N(CCO)C1CCS(=O)(=O)C1 (configuration not stated)	0	64	51	0	0
COc1cc(/C=N/NC(=S)Nc2cccc(C(=O)O)c2)ccc1O	91	0	0	74	81
COC(=O)c1c(C)oc2ccc(N(C(=O)c3ccncc3)S(=O)(=O)c3ccc4ccccc4c3)cc12	0	57	53	0	-
CCOCCCNC(=O)Cn1cnc2c(cnn2-c2ccc(C)c(C)c2)c1=O	0	108	0	0	0
Oc1cccc(Nc2nc(O)c(/C=C3\C=Nc4ccccc43)s2)c1	0	0	0	0	0
C[C@@H]1CCCCO[C@@H](CN(C)C(=O)CCCN(C)C)[C@H](C)CN([C@@H](C)CO)C(=O)c2cc(NC(=O)c3ccncc3)ccc2O1	0	-	-	-	0
O=Nc1c2cc3ccccc3[nH]c-2c2ccccc12	0	0	0	0	0
COc1cccc(-c2ccc(C3[C@H]4CNC[C@@H]3N4C(=O)NC3CCCCC3)cc2)c1 (some centres not stated)	0	-	-	-	-
Cc1ccc(S(=O)(=O)N2CCOCC2)cc1NC(=O)CN1CCN(c2ccc(O)cc2)CC1	0	78	0	0	0
Oc1ccc(Cl)cc1Cc1cc(Cl)ccc1O	-	53.8	54.0	0	0
C[C@H]1CCCCO[C@H](CN(C)S(=O)(=O)c2cn(C)cn2)[C@@H](C)CN([C@@H](C)CO)C(=O)c2cc(NS(=O)(=O)c3ccc(Cl)cc3)ccc2O1	0	-	-	-	0
O=[N+]([O-])c1ccc(C[n+]2cccc3c4ccccc4ccc32)cc1	0	0	0	0	0
CN1/C(=C/c2cc[n+](C)c3ccccc23)C=Cc2ccccc21	-	0	0	47.2	-
O=C(C[C@H]1CC[C@H]2[C@@H](COC[C@@H](O)CN2S(=O)(=O)c2ccccc2F)O1)NCc1ccccc1Cl	0	-	-	-	0
CCCCCCCC[n+]1cccc(C(=O)N(CC)CC)c1	-	0	0	0	0
CN1c2ccccc2C(C)(C)C12C=Nc1c(ccc3ccccc13)O2 (configuration not stated)	0	71.4	70.5	0	-
O=C(c1ccccn1)N1CC2(C1)[C@@H](c1ccccc1)[C@@H](CO)N2Cc1ccc(F)cc1	0	-	-	-	0
SMILES	LGR2 antag	TWEAK-Fn14 inh	TROY NFkB inh	LMP1 NFkB inh	EWS-Fli block
O=C(C[C@H]1CC[C@H]2[C@@H](COC[C@H](O)CN2C(=O)C2CCCC2)O1)NCc1ccncc1	0	-	-	-	0
CC1(C)CC(=O)C2=C(C1)NC1=C(C(=O)c3ccccc31)C2c1cccnc1 (configuration not stated)	0	0	0	0	0
Cc1ccc(S(=O)(=O)c2c(N)n(CCC(C)C)c3nc4ccccc4nc23)cc1	-	0	73	0	-
C(=Cc1c[nH]c2ccccc12)c1nccc2ccccc12	94.1	89.0	64.8	0	0
Cc1ccc(N/C=C/C(=O)c2cccs2)cc1	75	81	55	0	59
O=c1[nH]c(Nc2nc3ccccc3o2)nc2c1CCCC2	0	98	76	75	0
CCOC(=O)C(C)Sc1nc(-c2cccs2)ccc1C#N (configuration not stated)	0	0	0	60	-
COc1ccc2c3c(n(C)c2c1)[C@@H](CO)N(C(=O)Cc1ccccc1)CC31CN(C)C1	0	-	-	-	0
CCC(=O)N1CC2(C1)CN(C(=O)Nc1ccc(F)cc1)[C@H](CO)c1c2c2ccc(OC)cc2n1C	0	-	-	-	0
C/C=C/c1ccc(C2[C@H]3CNC[C@@H]2N3S(=O)(=O)c2c(C)noc2C)cc1 (some centres not stated)	0	-	-	-	0
COC(=O)N1C(=O)[C@](c2ccc(Cl)cc2)(C(C)C)N1C(=O)OC	0	0	0	0	0
COCc1cn(CC[C@H]2CC[C@H](NC(=O)Nc3ccc(OC)cc3)[C@H](CO)O2)nn1	0	-	-	-	0
O=C(C1CC1)N1C[C@@H]2N[C@H](C1)C2c1ccc(-c2cccc(F)c2)cc1 (some centres not stated)	61!	-	-	-	0
OC(COc1ccc2cc(Br)ccc2c1)CN1CCCC1 (configuration not stated)	0	51	55	0	0
CCn1c(Cl)c(C=O)s/c1=N\S(=O)(=O)c1ccccc1	?	99	0	0	0
Cc1ccc(C(=O)Nc2cccc(C(=O)N/N=C/c3ccccc3F)c2)cc1	0	0	0	59	0
CCCNC(=O)[C@H]1[C@H](CO)[C@H]2Cn3c(cccc3=O)[C@@H]1N2C(=O)C1CCC1	0	-	-	-	0
Cc1ccc(CNC(=O)c2cccc(OCc3c(C)noc3C)c2)cc1	-	0	0	0	-
COc1ccc(NC(=O)/C(C#N)=C/c2cc(C)n(-c3ccc(N4CCOCC4)c([N+](=O)[O-])c3)c2C)cc1	0	79	0	44	0
Cc1ccc(Cc2c(C3CCCCC3)nc3c(C)cc(Br)cn23)cc1	0	57.3	0	-	0
CO[C@H]1CN(C)C(=O)c2cc(NC(C)=O)ccc2OC[C@H](C)N(Cc2ccncc2)C[C@H]1C	0	-	-	-	0
Cc1cc(C)c2[nH]c(=O)c(CN(Cc3cccs3)C(=S)NCc3ccco3)cc2c1	0	63.9	0	0	-
O=C(Nc1ccc(OCC(F)(F)C(F)F)c(C(F)(F)F)c1)c1ccc(Cl)cc1	-	77	52	0	-
CCn1c(C)nc2cc(C(=O)NNC(=S)Nc3ccccc3)ccc21	0	70.6	77.7	0	0
CN(C)c1ccc(N/C=C/C(=O)c2ccco2)cc1	-	86	0	0	-
CCOC(=O)/C=C/S(=O)(=O)c1ccc(NC(C)=O)cc1	-	0	0	0	-
CC(C)(C)OC(=O)N1CCCC(C(=O)Nc2cccc(C(=O)NCCCCc3ccccc3)c2)C1 (configuration not stated)	0	0	0	0	0
CC(=O)Oc1ccc(/C=C/c2nc3ccccc3c(=O)o2)cc1	59	79	50	0	0
